We go through 40 compounds from PubChem BioAssay (Tox21).

Structures are written as SMILES. Active and inactive are the calls of the source. A call without a number means that no potency is given here. The call rests on the fitted dose curve; in most records, active means well fitted curve in the direction sought with a large enough effect in the signal ratio in the repeat runs (not every such curve was filed as active); inconclusive means weak or mixed curves, or effect the other way; inactive means no such curve, though single readings can be large or run the other way; the % refers to the signal ratio.
Potency means the concentration at half of the fitted maximal effect.

Sequence of Estrogen receptor (Homo sapiens) (P03372 whole entry, looked up): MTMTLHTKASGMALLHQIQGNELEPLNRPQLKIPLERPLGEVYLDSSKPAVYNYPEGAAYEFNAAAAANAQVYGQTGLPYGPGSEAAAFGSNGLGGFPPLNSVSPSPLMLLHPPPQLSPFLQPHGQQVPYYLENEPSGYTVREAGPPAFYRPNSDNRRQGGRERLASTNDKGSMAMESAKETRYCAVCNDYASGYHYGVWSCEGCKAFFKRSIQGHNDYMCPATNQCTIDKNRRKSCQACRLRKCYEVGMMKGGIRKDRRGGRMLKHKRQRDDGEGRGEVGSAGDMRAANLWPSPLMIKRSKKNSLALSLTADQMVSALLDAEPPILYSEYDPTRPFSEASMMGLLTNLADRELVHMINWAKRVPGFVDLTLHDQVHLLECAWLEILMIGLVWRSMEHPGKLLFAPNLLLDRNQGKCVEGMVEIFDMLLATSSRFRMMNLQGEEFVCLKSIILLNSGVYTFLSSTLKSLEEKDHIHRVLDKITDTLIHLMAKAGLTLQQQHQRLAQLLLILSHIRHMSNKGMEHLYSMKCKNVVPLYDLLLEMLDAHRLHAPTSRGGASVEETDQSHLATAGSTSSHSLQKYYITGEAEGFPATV

The target of this assay is Estrogen receptor (Homo sapiens) (UniProt P03372). The experiment in a line: qHTS assay to identify small molecule antagonists of the estrogen receptor alpha (ER-alpha) signaling pathway (AID 743069). The conditions noted are these: HEK293 ER-alpha-UAS-bla, beta-lactamase ratio, antagonist mode; series mostly up to 69.4 µM. The text has this:
National Center for Advancing Translational Sciences [NCATS]
NIH Chemical Genomics Center [NCGC]
U.S. Environmental Protection Agency [EPA]
National Institutes of Environmental Health Sciences [NIEHS]
National Toxicology Program [NTP]
U.S. Food and Drug Administration [FDA]
Estrogen receptor (ER), a nuclear hormone receptor, plays an important role in development, metabolic homeostasis and reproduction. Two subtypes of ER, ER-alpha and ER-beta have similar expression patterns with some uniqueness in both types. Endocrine disrupting chemicals (EDCs) and their interactions with steroid hormone receptors like ER causes disruption of normal endocrine function. To identify the compounds that inhibit ER signaling, an ER-alpha-UAS-bla GripTiteTM cell line (Invitrogen, Carlsbad, CA, USA) containing a beta-lactamase reporter gene under the control of an Upstream Activator Sequence (UAS) stably integrated into HEK293 cells was used to screen the Tox21 10K compound library.
Tox21 Assay Protocol Summary:
ER-alpha-bla cells were cultured in assay medium containing 2% charcoal stripped FBS overnight in the culture flasks before the assay was performed. The cells were dispensed at 5,000 cells/5 uL of assay medium per well into black wall/clear-bottom 1536-well plates using a Multidrop Combi (ThermoFisher Scientific, Waltham, MA) dispenser. After the assay plates were incubated at a 37C and 5% CO2 for 4 hr, 23 nL of compounds dissolved in DMSO, positive controls or DMSO only was transferred to the assay plate by a Pintool station (Kalypsys, San Diego, CA), followed by addition of 1 uL of 17beta-estradiol in assay medium using a Flying Reagent Dispenser (Aurora Discovery, San Diego, CA). The plates were incubated at 37C and 5% CO2 for 18 hr. Then 1 uL of LiveBLAzerTM B/G FRET substrate was added using a Flying Reagent Dispenser, the plates were incubated at room temperature for 2 hours, and fluorescence intensity was measured by an Envision plate reader (PerkinElmer, Shelton, CT).
In the case of `CC[C@H]1OC(=O)[C@H](C)[C@@H](O[C@H]2C[C@@](C)(OC)[C@@H](O)[C@H](C)O2)[C@H](C)[C@@H](O[C@@H]2O[C@H](C)C[C@H](N(C)C)[C@H]2O)[C@](C)(O)C[C@@H](C)/C(=N\OCOCCOC)[C@H](C)[C@@H](O)[C@]1(C)O`, the Potency result was “inactive”.

Turning to `CC1=C2[C@@H]([C@H](C)CC[C@H]2/C=C(\C)C(=O)O)[C@H](O)C1`, the Potency entry is “inactive”.

For `COc1ccc(C2C(=O)c3ccccc3C2=O)cc1`, the Potency result was “inactive”.

Regarding `ClC1=C(Cl)C1(Cl)Cl`, the Potency result was “inactive”.

Turning to `CC(C)C1CCC(C(=O)N[C@H](Cc2ccccc2)C(=O)O)CC1` (stereo not given in full), the Potency result is “inactive”.

For `O=C(O)CNC(=O)c1ccccc1I`, the Potency entry was “inactive”.

Regarding `Cc1ccc(NC(=O)N(C)C)cc1NC(=O)N(C)C`, the Potency result was “inactive”.

Regarding `CC(=O)OCCC(C)CC(C)(C)C` (stereo not given), the Potency result is “inactive”.

Consider `Cc1cn([C@H]2C[C@H](F)[C@@H](CO)O2)c(=O)[nH]c1=O`, for which the Potency entry is “inactive”.

As to `O[C@@H](CNC[C@H](O)[C@H]1CCc2cc(F)ccc2O1)[C@@H]1CCc2cc(F)ccc2O1`, the Potency is 26.8 µM [inconclusive] (active).

In the case of `Nc1c(Cl)cc(Cl)cc1[N+](=O)[O-]`, the Potency entry was “inactive”.

`O=C(O)CCS`: the Potency entry is “inactive”.

With `COC1CCC=CO1` (stereo not given), the Potency result is “inactive”.

Regarding `C=CC(=O)NC(C)C`, the Potency result was “inactive”.

For `NC(=O)CCCCC(N)=O`, the Potency result was “inactive”.

As for `[Cl][Nd]([Cl])[Cl]`, the Potency entry is “inactive”.

For the compound `CSCC[C@H](NC(=O)[C@H](Cc1c[nH]c2ccccc12)NC(=O)CCNC(=O)OC(C)(C)C)C(=O)N[C@@H](CC(=O)O)C(=O)N[C@@H](Cc1ccccc1)C(N)=O`, the Potency entry was “inactive”.

On to `CCCCC(CC)COS(=O)(=O)O` (stereo not given), for which the Potency entry is “inactive”.

Consider `Cc1ccc(S(=O)(=O)NC(=O)NC2CCCCC2)cc1`, for which the Potency result is “inactive”.

`Nc1cccc2c(N)cccc12`: the Potency result is “inactive”.

With `CC(C)(C)NCC(O)COc1cccc2c1C[C@H](O)[C@H](O)C2` (stereo not given in full), the Potency entry is “inactive”.

Turning to `O=[N+]([O-])c1ccc2ncccc2c1`, the Potency result was “inactive”.

For `COc1cc(OC)c2ccc(=O)oc2c1`, the Potency entry is “inactive”.

On to `COc1cc(S(=O)(=O)Nc2ccccc2)c(OC)cc1N`, for which the Potency result is “inactive”.

Consider `COC(=O)C1=C(C)NC(C)=C(C(=O)OC(C)(C)CN(C)CCC(c2ccccc2)c2ccccc2)C1c1cccc([N+](=O)[O-])c1` (stereo not given), for which the Potency is 10.7 µM [inhibitor] (active).

Consider `CCN(CC)CCOc1ccccc1C(=O)CCc1ccccc1`, for which the Potency entry was “inactive”.

As to `COc1cc(C(C)=O)ccc1OCCCN1CCC(c2noc3cc(F)ccc23)CC1`, the Potency result was “inactive”.

Regarding `CC(C)(O)CCc1ccccc1`, the Potency result is “inactive”.

With `FC(F)(F)C(F)(F)C(F)(F)C(F)(F)CCI`, the Potency result was “inactive”.

As to `CCC(CO)(CO)CO`, the Potency result is “inactive”.

In the case of `CCCCCCCCCCCCCCN(C)C`, the Potency result was “inactive”.

With `CC(C)(C(=O)c1cccnc1)c1cccnc1`, the Potency result is “inactive”.

Regarding `Cc1ccc2c(c1)CCCN2`, the Potency entry was “inactive”.

As for `CC(C)C(=O)OCCOc1ccccc1`, the Potency result was “inactive”.

Regarding `COC(OC)OC`, the Potency entry was “inactive”.

Turning to `CC1CCCC(=O)C1=O` (stereo not given), the Potency result was “inactive”.

Consider `CCC(C)(C)C(=O)O`, for which the Potency entry is “inactive”.

Take `CC(C)OC(=O)c1ccccc1C(=O)OC(C)C`: the Potency result is “inactive”.

Turning to `Nc1ccc(N=Nc2ccc(N)cc2)cc1`, the Potency result is “inactive”.

On to `NC(=O)c1ccccc1[N+](=O)[O-]`, for which the Potency entry is “inactive”.
